A1 inh – caspase 3/7 activation in MEF A1-2A-BIM cells, primary screen, A1 inhibitor project, cell-based, luminescence, HTS; Caspase-Glo 3/7 luminescence, 3 h; percent of clofoctol response, vehicle zero; caspase activation, % (no concentration beside the values); hit rate 0.066% among 330,000;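 active means over half of replicate activation scores above 10%, or exactly half above 10 with the replicate mean above 10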
SUMO Mot1 rescue – yeast Mot1-301 growth rescue at high temperature, primary screen, SUMOylation pathway inhibitor project, S. cerevisiae, ATP luminescence, 38.5C; S. cerevisiae Mot1-301 growth rescue; percent above DMSO median, 100 means doubled; hit rate 1% among 320,000; growth rescue, % at 18.8 µM;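 active means every valid replicate shows activation above 250% relative to neutral control wells; inactive means the rest, any valid replicate at or below 250%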;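 further: OY570 slx delta 5 strain wells were the positive control but not used for scaling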
AI-2 QS modul – Vibrio harveyi AI-2 quorum sensing modulators, primary screen, JMH597 strain, luminescence/OD600 ratio; activity change, % at 7.5 µM; Vibrio harveyi JMH597 AI-2 luminescence/OD600 ratio, 9 h; stronger effect = lower value; strain lacks LuxN and CqsS sensors; 0 = neutral-control median; hit rate 0.4% among 300,000; AID 2094, 2009; in the data active means activity change below about -75%, passing the limit was not always enough;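 further: luminescence divided by OD600 gain over 9 h not by final OD600 alone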
aDG glyco up – activators of alpha-DG glycosylation, primary screen, uHTS, Pro5-aDG cells, AlphaScreen | AID 624168, 2012 | alpha-DG glycosylation AlphaScreen (IIH6); 0% Pro5, 100% B10-LARGE cell signal | hit rate 0.22% among 360,000 | activation, % at 10 µM;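 active means activation of at least 8% versus controls, or a plate z-score of at least 8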;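 further: Pro5 are CHO cells carrying HIG-tagged alpha-DG that lacks glycosylation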
ARNT TACC3 PPI – disruptors of ARNT/TACC3 protein interaction, primary screen, biochemical, AlphaScreen, single concentration. Transforming acidic coiled-coil-containing protein 3 (Homo sapiens), Q9Y6A5. AlphaScreen His-ARNT PAS-B/GST-TACC3 binding, luminescence; TACC3 fragment carries E629A point mutation. inhibition, % at 9.99 µM. hit rate 0.66% among 390,000. AID 623870, 2012;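 active means mean inhibition of replicates at least 50% and at least half of replicates each reaching 50%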;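 further: 0% = complete ARNT plus TACC3 wells and 100% = ARNT alone without TACC3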
The depositor's hits bear a star; ? = inconclusive; . = not tested or not shown; + = active, no number. Hits are enriched below; roughly 1.8% of the tested compounds scored in any of these assays.

SMILES	A1 inh	SUMO Mot1 rescue	AI-2 QS modul	aDG glyco up	ARNT TACC3 PPI
Cc1ccc(-c2c(C(=O)O)c(C(=O)O)c3n2CCC3)cc1	0	32	13	0	.
CC(Nc1cccc2ccccc12)C(=O)N/N=C/c1ccccn1 (stereo unspecified)	0	63	-4	0	67*
O=S1(=O)Nc2c(ccc3cccnc23)-c2ccccc21	-1	+	?	0	69*
CCn1c(SCC(=O)Nc2nc3ccccc3s2)nnc1-c1ccc(OC)cc1	1	343*	13	1	-3
COc1ccc(/C=N\Nc2ccccc2[N+](=O)[O-])c(C(=O)O)c1OC	0	974*	-1	0	-2
Cc1ccc(NC(C)C(=O)N/N=C/c2ccc([N+](=O)[O-])s2)cc1 (stereo unspecified)	1	-16	35	5	-21
COc1ccccc1CNC(=O)C[C@@H]1C[C@H]2c3cc(N(C)C)ccc3O[C@H]2[C@@H](CO)O1	.	.	.	.	11
O=C1C=C(O)c2c(O)cc(O)c(O)c2C1=O	2	-24	54	0	19
O=[N+]([O-])c1ccc(O)c(/C=N/Nc2ccccn2)c1	-2	0	-19	1	61*
Cc1cc(-c2ccc(N=Nc3c(S(=O)(=O)O)cc4cc(S(=O)(=O)O)cc(N)c4c3O)c(C)c2)ccc1N=Nc1c(S(=O)(=O)O)cc2cc(S(=O)(=O)O)cc(N)c2c1O	-2	376	.	.	.
CCN(CC)CCCNC1=C(Cl)C(=O)c2ccccc2C1=O	0	-3	17	9.2*	15*
O=S(=O)(Nc1nc2ccccc2nc1N1CCN(c2ccccc2)CC1)c1ccc(F)cc1	0	526*	30	0	.
O=C(NC1CCN(Cc2ccccc2)CC1)C1CCN(S(=O)(=O)c2cccc([N+](=O)[O-])c2)CC1	0	49	23	0	.
COc1ccc(NC(=O)Nc2ccc3c(c2)C(=O)N([C@@H](C)CO)C[C@@H](C)[C@H](CN(C)C(=O)Nc2ccc(F)cc2)OCCCC[C@@H](C)O3)cc1	.	.	.	.	10
O=C(N[C@H]1CC[C@H](CCNS(=O)(=O)c2ccc(F)cc2)O[C@@H]1CO)c1cccnc1	.	.	.	.	-4
COc1ccc(C#Cc2cnc3c(c2)C(=O)N([C@H](C)CO)C[C@H](C)[C@@H](CN(C)C(=O)CN(C)C)O3)cc1	.	.	.	.	13
O=C([C@@H]1[C@@H](CO)[C@@H]2Cn3c(cccc3=O)[C@@H]2N1CCC(F)(F)F)N1CCCCC1	.	.	.	.	9.3*
CCOCCCNC(=O)C(NC(=O)Cc1cccs1)c1ccc(Cl)cc1 (stereo unspecified)	0	2	9	0	4
Cc1cccc(N2C(=O)CC(Sc3nc(C)cc(C)n3)C2=O)c1 (stereo unspecified)	1	323	27	0	-3
O=C1NC2(CCCCC2)CO1	1	10	12	0	.
Oc1ccccc1/C=N/Nc1nccnc1Cl	-7	42	-43	4	67*
Cc1cc(C)cc(N2CC(C(=O)OCC(=O)Nc3cc(C)on3)CC2=O)c1 (stereo unspecified)	0	-11	18	0	2
Cc1nonc1CC(=O)NC1CC(C)(C)Cc2c1cnn2-c1ccc(F)cc1 (stereo unspecified)	1	-1	5	0	-3
O=C1C=C(O)c2[nH]c(=O)ccc2C1=O	.	.	.	0	36*
O=C(/C=C/c1ccco1)NC(=S)Nc1ccccc1	1	-11	-77*	1	8
SMILES	A1 inh	SUMO Mot1 rescue	AI-2 QS modul	aDG glyco up	ARNT TACC3 PPI
COc1cc(CNCc2cccs2)ccc1OCc1ccccc1	-2	0	2	0	3
CCOC(=O)N1CCN(C(=O)c2c(O)c3cccc4c3n(c2=O)CC4)CC1	-1	0	-6	0	-16
COC(=O)c1ccc(N2C(=O)CC(N(C)CCc3ccc(OC)c(OC)c3)C2=O)cc1 (stereo unspecified)	0	303*	74	0	-4
Cc1cc(C)cc(N2CC(C(=O)Nc3cc(C)on3)CC2=O)c1 (stereo unspecified)	0	341*	.	0	10
O=C(Nc1ccc(N2CCN(C(=O)c3ccc(Cl)cc3)CC2)cc1)c1ccc2c(c1)OCCO2	0	-2	21	4.0*	-1
O=C(O)c1ccc(N/N=C/c2ccc(-c3ccccc3Cl)o2)cc1	-8	30	-95*	0	2
CNC[C@H]1Oc2ccc(NC(=O)Nc3ccc4c(c3)OCO4)cc2C(=O)N([C@H](C)CO)C[C@@H]1C	0	-20	.	0	-1
O=C(CS(=O)(=O)c1ccccc1)N(CCCN1CCOCC1)c1nc2c(F)cccc2s1	3	349*	13	0	2
Cn1nnnc1Sc1ncnc2scc(-c3ccc4c(c3)OCO4)c12	0	-16	.	0	47*
COC(=O)C[C@H]1C[C@@H]2c3cc(N(C)C)ccc3O[C@@H]2[C@@H](CO)O1	.	.	.	.	45*
C=CC(=O)NC(C)(C)Cc1ccccc1	1	-7	22	0	-5
COc1cccc(Cn2cnc(-c3ccccc3OC)c2-c2cccnc2)c1	.	.	.	0	.
CCc1sc(C(=O)Nc2nc(-c3ccccn3)cs2)cc1C	-2	-16	.	2	63*
Oc1c(CN2CCCCC2)cc(COCc2ccccc2)c2cccnc12	0	-6	29	-1	62*
c1ccc2c(c1)oc1c(Nc3ccc4c(c3)OCO4)ncnc12	-5	0	15	0	-18
Cc1ccccc1OCCCC(=O)Nc1nccs1	0	9	11	0	-4
Cc1cccc(NC(=O)CSc2nc3ccccc3c3nc(CCc4c(C)n[nH]c4C)nn23)c1	-1	-7	54	0	-8
C[C@H](CO)N1C[C@H](C)[C@@H](CN(C)CC2CCOCC2)Oc2cc(C#Cc3cccnc3)ccc2S1(=O)=O	.	.	.	.	-6
C/C=C/c1ccc(OC(C)=O)c(OC)c1	0	189	0	0	20*
Nc1nnc(Cc2ccc(Cl)cc2Cl)s1	0	-13	5	0	-11
CCSc1ccc(-c2nn(-c3ccccc3)cc2/C=C(/C#N)C(=O)NC)cc1	8.3*	188	.	0	-1
Cc1ccccc1Nc1c(-c2cccnc2)nc2ccccn12	1	-12	17	1	.
COc1ccc(-n2c(C)cc(C(=O)CCl)c2C)cc1	3	-27	-87*	0	-3
CO[C@H]1C=CO[C@@]2(C)Oc3c(C)c(O)c4c(O)c(c(C=NN5CCN(C)CC5)c(O)c4c3C2=O)NC(=O)C(C)=CC=C[C@H](C)[C@H](O)[C@@H](C)[C@@H](O)[C@@H](C)[C@H](OC(C)=O)[C@@H]1C	0	4	-119*	0	12
COc1ccccc1NC(=O)CCSc1nnnn1C	0	15	0	0	4
CC(C)(C)c1ccc(C(=O)NCCC(=O)N2CCCC2)cc1	0	0	18	0	-7

Bioassay records as filed in PubChem BioAssay.
